Pf Dd2 growth – inhibitors of Plasmodium falciparum Dd2 growth. Potency, µM (series often up to 28.9 µM), for inactives: at the highest dose activity, negative = inhibition, most hits filed as inhibitors. P. falciparum Dd2 growth, SYBR Green, 72 h. hit rate 4.3% among 120,000; active = well fitted inhibition curve with a large enough effect;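 note: plate controls were DMSO vehicle for no effect and reference drug for full effect; nearly all actives have a fitted effect of over 65% in size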
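Infected erythrocytes (Dd2, 0.3% parasitemia, 2.5% hematocrit final) are added to compound in RPMI-1640/Albumax II medium, grown 72 h at 37C in low oxygen, then lysed with saponin/Triton-X containing SYBR Green and read by fluorescence.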
Numbers without * were called inactive; i = inactive; [ ] = remark or other dose. The full list was thinned out, with hits kept by preference. Potency is the fitted concentration of half-maximal effect.

SMILES | Pf Dd2 growth
COc1ccc(-n2nc3c(N4CCCC(C(=O)NCCc5ccc(C)cc5)C4)nnc(C)c3c2C)cc1 (stereo not given) | 8.9µM*
COCCN(Cc1ccc(C)cc1)Cc1ccc(C#N)cc1 | i
CCOc1ccc(C(=O)N[C@@H]2CN(S(C)(=O)=O)C[C@H]2CN(C)C)cc1 | i
Cc1ccc(C(=O)N2CCN(C(=O)c3nnn4c3COC(c3ccc(Cl)cc3)C4)CC2)c(C)c1 (stereo not given) | -2%
Cc1ccc(C)c(NC(=O)c2cc3n(n2)CC(c2ccc(Cl)cc2)OC3)c1 (stereo not given) | i
CN(C)c1ccc(NC(=O)Cn2cccc2-c2nc(-c3ccc4c(c3)OCO4)no2)cc1 | 7%
CC(C)c1ccc(N2C(=S)N[C@H]3[C@@H](O)[C@H](O)C[C@@H](C(=O)N(C)Cc4ccccc4)[C@H]32)cc1 | 13µM*
CCOc1ccccc1C(=O)N[C@@H]1CN(Cc2ccncc2)C[C@H]1CN(C)C | 5µM*
CC(C)c1noc(-c2ccn3c(CNC(=O)Cc4ccccc4Cl)nnc3c2)n1 | 5µM*
CC(=O)N1CCN(c2nc3c(s2)CC(C(=O)Nc2cc(F)cc(F)c2)CC3)CC1 (stereo not given) | 4.5µM*
Cc1ccc(-c2cccc(CN3CC4CCC(C3)N4c3ccc(C(F)(F)F)cc3)c2)c(C)c1 | 185%
O=C(C1CCC1)N1CCCC1c1nc(C2CCOCC2)no1 (stereo not given) | -11%
Cc1ccc(NC(=O)[C@H]2CCC[C@H]2NC(=O)c2cnc(C)cn2)cc1 | -23%
COCCC(=O)N1CC(F)(F)C[C@H]1c1nc(-c2cccnc2)no1 | 23%
Cc1ccc(C(=O)Nc2cccc(O)c2)cc1S(=O)(=O)N1CCCCCC1 | -24%
COc1ccccc1C1C=C(c2ccc(C(C)C)cc2)Nc2nnnn21 (stereo not given) | i
O=C1CC(c2ccccc2)N(Cc2ccncc2)CCCNCCN1 (stereo not given) | -14%
Cc1nc(-c2ccc(F)cc2)n(CC(=O)Nc2cc(C(F)(F)F)ccc2Cl)c(=O)c1CCO | 11µM*
Cc1cc(S(=O)(=O)N2CC(C(=O)NCc3ccncc3)C3(CCOCC3)C2)ccc1F (stereo not given) | -11%
CS(=O)(=O)N1CCC2(CC1)CN(Cc1ccncc1)Cc1ccccc1O2 | 14%
Cc1cc(=O)[nH]c(NCCNc2cc(C3CC(N)C3)nc(N(C)C)n2)n1 (stereo not given) | -13%
CCN1C(=O)C2(CCN(S(=O)(=O)Cc3ccc(Cl)cc3)CC2)c2ccccc21 | i
CCCNC(=O)N1CCCCCCNC(=O)[C@@H]2C[C@@H](c3nc(-c4cccnc4)no3)C[C@@H]21 | i
O=C1NC2(CCCN([S+](=O)([O-])c3ccccc3)C2)Oc2ccccc21 (stereo not given) | 1%
O=C1CC(c2ccccc2)N(Cc2ccncc2)CCCN(CC2CCCCC2)CCN1 (stereo not given) | 3.2µM*
SMILES | Pf Dd2 growth
CCCN(CC1CCOC1)S(=O)(=O)c1cccc(Cl)c1 (stereo not given) | 41%[5.79 µM]
CCC(C)NC(=O)CC1=CSC2=NC(C)=C(C(=O)Nc3ccccc3)C(c3cccc(C)c3)N12 (stereo not given) | -12%
C[C@H]1[C@@H]2[C@@H](O)C([C@H](C)C(=O)NCc3ccc(F)cc3)CC[C@@]2(C)CC[C@@H]1NC(=O)c1cnccn1 (stereo not given in full) | 8.9µM*
CCCC(=O)Nc1ccc2c(c1)nc(CN1CCN(C(=O)OCC)CC1)n2C(C)C | -7%
CCN(Cc1nccn1C)C(=O)c1ccc(NC[C@H]2C[C@H]3C=C[C@H]2C32CC2)nc1 | i
Cc1ccc(CC(=O)N[C@@H]2CN(c3ccncn3)C[C@H]2CO)cc1 | 21%
COCCNc1cc(-c2cncc(C(=O)N3CCOCC3)n2)c2cc[nH]c2n1 | -12%
CC(=O)N1CC2(CCN(Cc3ccccn3)CC2)Cc2ccccc21 | -12%
Cc1ccc(CNC(=O)[C@H]2CCC[C@H]2NC(=O)c2ccncc2)cc1 | i
CC(C)c1nccc(-c2c(-c3ccccc3)ncn2CCCN2CCOCC2)n1 | -20%
CCCCS(=O)(=O)c1oc(-c2ccc(F)cc2)nc1S(=O)(=O)c1ccc(C)cc1 | -3%
CN(C)CCNC(=O)c1nc(-c2ccc(N3CCN(C)CC3)cc2)cc2c1ccn2C | 11µM*
O=C(NCc1ccco1)C1COC2(CCN(C(=O)c3ccco3)CC2)N1C(=O)c1ccc(F)cc1 (stereo not given) | i
COCC1CCCCN1C(=O)c1ccc2oc(CCc3ccccc3)nc2c1 (stereo not given) | -11%
COC(=O)c1ccc2nc(C[C@@H]3C[C@@H](C(C)C)[C@H](CNC(=O)c4cnccn4)C=C3C)[nH]c2c1 | -5%
CCC(C)NC(=O)CSc1c2c(nc3cc(Cl)ccc13)CCCC2 (stereo not given) | -9%
Cc1ccc(NC(=O)c2ccc3c(=O)n4nc(Nc5ccccc5C)sc4nc3c2)cc1C | -2%
C[C@@H]1C(=O)O[C@H]2[C@H]1CC[C@@]1(C)Cc3sc(NC(=O)COc4ccccc4)nc3[C@@H](C)[C@H]21 | 7.1µM*
Cc1cn(CCNC(=O)c2cn(C3CCC(N)CC3)nn2)nn1 (stereo not given) | -3%
O=C(c1cnc(Cc2c(Cl)cccc2Cl)[nH]c1=O)N1CCCCC1 | -2%
COCc1nc2nccc(-c3ccc4c(c3)CC(C)O4)n2n1 (stereo not given) | -21%
CC(=O)c1ccc(NC(=O)Cn2cccc2-c2nc(-c3ccc4c(c3)OCO4)no2)cc1 | 6%
O=C(CCC1CCN(Cc2ncc[nH]2)CC1)NC1CCN(Cc2ccccc2)C1 (stereo not given) | 8%
CCN1CCN(c2cc(C)c3cc(NC(=O)c4cccc(Cl)c4)ccc3n2)CC1 | 1.6µM*
Cc1cccc(C(=O)N2CCn3nnc(CCC(=O)NC4CC4)c3C2)c1 | -8%
SMILES | Pf Dd2 growth
CCC(C)NC(=O)CCN(CCCOC)C(=O)c1cc(C)oc1C (stereo not given) | -16%
O=C(c1ccc2c(c1)N(Cc1cccc(F)c1)C(=O)c1ccccc1S2)N1CCOCC1 | -17%
COCCNC(=O)N1CCCC(c2noc(COC)n2)C1 (stereo not given) | 25%
NC(=O)CCn1cc(CN(CCO)Cc2ccccc2F)c2ccccc21 | 2.2µM*
CN1CC2(CCCN(Cc3cc4ccccc4o3)C2)OC1=O (stereo not given) | 9%
CCCNC(=O)N1CCc2c(sc3ncnc(N4CCN(C)CC4)c23)C1 | -5%
Cc1ccc(C(=O)N2C(C(=O)NCC3CCCO3)COC23CCN(C(=O)CC(C)(C)C)CC3)cc1 (stereo not given) | -11%
CNC(=O)[C@@H]1C[C@H](Oc2ccccc2)CN1C(=O)CCOC | 1%
CCCN1C(=O)C(CC(=O)N2CCN(C)CC2)Sc2ncccc21 (stereo not given) | -19%
COCCN1C(=O)c2ccccc2C(C(=O)Nc2nc3ccccc3s2)C12CCCCC2 (stereo not given) | 2.5µM*
Cc1ccn2c(Nc3c(C)cccc3C)c(-c3ccsc3)nc2c1 | 11µM*
COc1ccc(C(=O)N2CCCCCCNC(=O)[C@@H]3C[C@@H](c4nc(C(C)C)no4)C[C@@H]32)cc1F | -1%
O=C1c2[nH]nc(-c3ccccc3O)c2C(c2ccccc2F)N1Cc1ccncc1 (stereo not given) | 19%
O=C(Nc1ccccc1)N1CCC2(CC1)C(=O)NCN2Cc1ccc(Cl)cc1 | 3.2µM*
CCCN1CCCn2nc(CNC(=O)c3ccc(OC)nc3OC)cc2C1 | i
O=Cc1cccc(-c2ccccc2F)c1 | 2%[76.6 µM]
Cn1cccc1CN1CCC(N2CCOC2=O)CC1 | 4%[44.1 µM]
Cc1ccc(C(=O)N2CCC(N3CC(OCC4CC4)C34CCCCC4)CC2)cn1 (stereo not given) | -5%
COc1ccc(N2C(=O)C3(CCCCC3)C2C(=O)O)cc1 (stereo not given) | 7%

Source: PubChem (National Center for Advancing Translational Sciences (NCATS))
